This is an account of results in PubChem BioAssay (Tox21).

Test [1] can be described thus: A CellTox Green Cytotoxicity Assay to monitor cytotoxicity in HEK293 cells - 32 hour (AID 1224881). Further: nearly all actives have a fitted effect of over 40% in size. Put shortly:
(§1)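 Each value comes from one timepoint of a single continuous run in which HEK293 cells with CellTox Green were exposed to compound for up to 40 h at 37 C, dye fluorescence rising with cell death.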

The nature of test [2]: A CellTox Green Cytotoxicity Assay to monitor cytotoxicity in HepG2 cells - 0 hour (AID 1224882). Further: nearly all actives have a fitted effect of over 35% in size. Put shortly: (§2)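 Continuous culture of HepG2 cells with a membrane-impermeant DNA dye; rising fluorescence marks dead cells. Compound exposure lasted up to 40 h at 37 C, with reads every 8 h from 0 h.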
The nature of test [3]: A CellTox Green Cytotoxicity Assay to monitor cytotoxicity in HEK293 cells - 8 hour (AID 1224884). Further: nearly all actives have a fitted effect of over 35% in size. The method, boiled down: as §1
The nature of test [4]: qHTS RealTime-Glo MT Cell Viability Assay in HepG2 cells - 16 hour (AID 1224885). Further: nearly all actives have a fitted effect of over 50% in size. Put shortly: (§3)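 Compound treatment began 5 h after plating HepG2 cells (600/well) with NanoLuc luciferase and prosubstrate. Plates stayed at 37 C for 40 h; luminescence was captured at six time points, 0 h through 40 h.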
In general terms: qHTS replaces the single test concentration by a dilution series.

Test [5] in a line: A CellTox Green Cytotoxicity Assay to monitor cytotoxicity in HEK293 cells - 16 hour (AID 1224888). Further: nearly all actives have a fitted effect of over 35% in size. Put shortly:
as §1

Test [6] in a line: qHTS RealTime-Glo MT Cell Viability Assay in HepG2 cells - 0 hour (AID 1224889). Further: nearly all actives have a fitted effect of over 50% in size. Put shortly: as §3
Test [7] can be described thus: A CellTox Green Cytotoxicity Assay to monitor cytotoxicity in HepG2 cells - 8 hour (AID 1224890). Further: nearly all actives have a fitted effect of over 45% in size. Put shortly:
as §2

Test [8] in a line: qHTS assay to identify small molecule antagonists of the estrogen receptor alpha (ER-alpha) signaling pathway using the BG1 cell line in the presence of 0.1 nM 17-beta-estradiol - cell viability counter screen (AID 1259241). Further: nearly all actives have a fitted effect of over 40% in size. The method, boiled down: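 VM7Luc4E2 cells (endogenous ER-alpha, 4×ERE-luciferase), hormone-starved 5 days in charcoal-stripped FBS, were treated with compounds plus 0.1 nM 17beta-estradiol for 22 hr at 37C; viability read in same wells as CellTiter-Fluor live-cell protease fluorescence.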

Test [9] deals with Androgen receptor (Homo sapiens) (UniProt P10275). As to the kind of experiment: qHTS assay to identify small molecule antagonists of the androgen receptor (AR) signaling pathway using the MDA cell line in the presence of 0.5 nM R1881 (AID 1259243). Further: nearly all actives have a fitted effect of over 50% in size. Further: potency means the concentration at half of the fitted maximal effect. The method, boiled down:
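Inhibition of R1881 (0.5 nM final) induced reporter signal was measured in human MDA-kb2 cells; note the MMTV promoter also responds to GR. Exposure lasted 16 hr at 37C.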

Test [10] has as its target Estrogen receptor (Homo sapiens) (UniProt P03372). As to the kind of experiment: qHTS assay to identify small molecule antagonists of the estrogen receptor alpha (ER-alpha) signaling pathway using the BG1 cell line in the presence of 0.1 nM 17-beta-estradiol (AID 1259244). Further: nearly all actives have a fitted effect of over 50% in size. Further: potency means the concentration at half of the fitted maximal effect. Put shortly: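 Quantitative high-throughput screen in VM7Luc4E2 cells: compound plus 0.1 nM E2 (final), 22 h, 37C, 5% CO2; ONE-Glo added, 30 min room temperature, luminescence measured.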

A short description of test [11]: qHTS assay to identify small molecule HDAC inhibitors (AID 1259364). Further: nearly all actives have a fitted effect of over 45% in size. Further: potency means the concentration at half of the fitted maximal effect. Put shortly:
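Endogenous HDAC class I/II activity was measured in wild-type HCT-116 cells by HDAC-Glo luminescence after 2 h compound treatment.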

A short description of test [12]: qHTS assay to identify small molecule HDAC inhibitors - cell viability counter screen (AID 1259365). The method, boiled down: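 Wild-type HCT-116 cells were seeded at 1,500 per well, incubated overnight at 37 C, then exposed to compounds in DMSO for 2hr. Viability was read by CellTiter-Glo luminescence after 30min at room temperature.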
Test [13] can be described thus: qHTS assay to identify small molecule agonists of the sonic hedgehog signaling (Shh) pathway - cell viability counter screen (AID 1259366). Further: nearly all actives have a fitted effect of over 50% in size. Further: potency means the concentration at half of the fitted maximal effect. Put shortly:
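NIH/3T3-derived 3T3 Gli1-Luc cells (stable Gli1-responsive firefly luciferase reporter) were seeded, rested 4 hr at 37 C/5% CO2, then exposed to compounds in DMSO for 24 hr; viability was read by CellTiter-Fluor fluorescence in the same wells.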

A short description of test [14]: qHTS assay to identify small molecule antagonists of the sonic hedgehog signaling (Shh) pathway - cell viability counter screen (AID 1259367). Further: nearly all actives have a fitted effect of over 55% in size. Further: potency means the concentration at half of the fitted maximal effect. Put shortly:
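Seed 3T3 Gli1-Luc cells at 2,000 per well; incubate 4 hr; add compound in DMSO, then conditioned medium; incubate at 37C with 5% CO2; add CellTiter-Fluor after 23 hr; read fluorescence 1 hr later.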

The nature of test [15]: qHTS assay to identify small molecule agonists of the sonic hedgehog signaling (Shh) pathway (AID 1259368; calls by dose curve; further: series mostly up to about 92 µM; nearly all actives have a fitted effect of over 15% in size). Put shortly: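 Luminescent signal was taken as a measure of Gli1-controlled luciferase expression in stably transfected NIH/3T3-derived cells that had been treated for 24 hr with compounds delivered in DMSO.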
Test [16] in a line: qHTS assay to identify small molecule antagonists of the androgen receptor (AR) signaling pathway using the MDA cell line in the presence of 0.5 nM R1881 - cell viability counter screen (AID 1259242). Further: nearly all actives have a fitted effect of over 45% in size. The method, boiled down: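 Fluorescence from CellTiter-Fluor, which reports protease activity of live cells, was read 30 min after reagent addition to MDA-kb2 cells that had been incubated 16 hr with compound and 0.5 nM R1881.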

Test [17] can be described thus: qHTS RealTime-Glo MT Cell Viability Assay in HEK293 cells - 24 hour (AID 1224886). The method, boiled down:
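Quantitative high-throughput screen of the Tox21 10K library in HEK293: cells and RealTime-Glo reagents plated together, compound added at 5 h, luminescence monitored through 40 h at 37 C.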

A short description of test [18]: qHTS RealTime-Glo MT Cell Viability Assay in HEK293 cells - 8 hour (AID 1224887). Put shortly:
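qHTS format; HEK293 cells with NanoLuc/prosubstrate reagent, 37 C/5% CO2 for 5 h pre-dosing; compounds 23 nL in DMSO; luminescence at each time point reflects viable cells.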

Test [19] can be described thus: qHTS assay to identify small molecule phospholipidosis (PLD) inducers (AID 1259344; active means well fitted curve in the direction sought with a large enough effect; an effect the other way counts as inactive or inconclusive). The method, boiled down:
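Quantitative HTS in HepG2: compound plus LipidTOX Red dye for 24 h, paraformaldehyde fixation with Hoechst 33342, widefield high-content imaging; amiodarone as positive and DMSO as negative control.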

Each structure is given as a SMILES string. A number with no mark means an inactive call. Records with an inconclusive call do not appear. Active and inactive are the calls of the source. Unless noted, the call rests on the fitted dose curve; in most records, active means well fitted curve in the direction sought with a large enough effect in the repeat runs; inconclusive means weak or mixed curves; inactive means no such curve, though single readings can be large; an effect the other way counts as inactive or inconclusive.
On the % scale 0 is the no-effect control and ±100 the full control effect.

Androgen receptor (Homo sapiens), sequence (P10275 whole entry, looked up): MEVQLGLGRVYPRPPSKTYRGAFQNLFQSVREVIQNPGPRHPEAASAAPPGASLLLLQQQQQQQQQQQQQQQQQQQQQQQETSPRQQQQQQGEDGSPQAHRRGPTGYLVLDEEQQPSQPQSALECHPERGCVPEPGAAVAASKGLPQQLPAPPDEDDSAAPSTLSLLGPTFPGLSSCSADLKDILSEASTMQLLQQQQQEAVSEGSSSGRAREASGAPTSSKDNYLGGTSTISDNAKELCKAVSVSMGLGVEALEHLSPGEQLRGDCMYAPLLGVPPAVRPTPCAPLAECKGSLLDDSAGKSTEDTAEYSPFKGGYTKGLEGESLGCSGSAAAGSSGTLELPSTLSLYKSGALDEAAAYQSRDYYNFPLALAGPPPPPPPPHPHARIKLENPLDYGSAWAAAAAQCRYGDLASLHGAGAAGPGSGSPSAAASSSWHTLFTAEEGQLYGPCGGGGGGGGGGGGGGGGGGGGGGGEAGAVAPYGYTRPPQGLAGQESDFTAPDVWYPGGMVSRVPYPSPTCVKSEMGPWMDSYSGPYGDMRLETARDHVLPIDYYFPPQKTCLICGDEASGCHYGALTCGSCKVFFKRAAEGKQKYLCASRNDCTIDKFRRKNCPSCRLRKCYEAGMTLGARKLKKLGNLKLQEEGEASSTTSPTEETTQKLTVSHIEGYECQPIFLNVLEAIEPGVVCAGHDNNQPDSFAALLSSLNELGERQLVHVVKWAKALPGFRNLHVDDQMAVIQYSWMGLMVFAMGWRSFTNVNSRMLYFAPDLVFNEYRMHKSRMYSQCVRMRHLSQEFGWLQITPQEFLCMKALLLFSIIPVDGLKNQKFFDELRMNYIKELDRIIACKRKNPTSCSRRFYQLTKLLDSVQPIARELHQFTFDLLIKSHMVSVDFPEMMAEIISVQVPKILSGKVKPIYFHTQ
Estrogen receptor (Homo sapiens), sequence (P03372 whole entry, looked up): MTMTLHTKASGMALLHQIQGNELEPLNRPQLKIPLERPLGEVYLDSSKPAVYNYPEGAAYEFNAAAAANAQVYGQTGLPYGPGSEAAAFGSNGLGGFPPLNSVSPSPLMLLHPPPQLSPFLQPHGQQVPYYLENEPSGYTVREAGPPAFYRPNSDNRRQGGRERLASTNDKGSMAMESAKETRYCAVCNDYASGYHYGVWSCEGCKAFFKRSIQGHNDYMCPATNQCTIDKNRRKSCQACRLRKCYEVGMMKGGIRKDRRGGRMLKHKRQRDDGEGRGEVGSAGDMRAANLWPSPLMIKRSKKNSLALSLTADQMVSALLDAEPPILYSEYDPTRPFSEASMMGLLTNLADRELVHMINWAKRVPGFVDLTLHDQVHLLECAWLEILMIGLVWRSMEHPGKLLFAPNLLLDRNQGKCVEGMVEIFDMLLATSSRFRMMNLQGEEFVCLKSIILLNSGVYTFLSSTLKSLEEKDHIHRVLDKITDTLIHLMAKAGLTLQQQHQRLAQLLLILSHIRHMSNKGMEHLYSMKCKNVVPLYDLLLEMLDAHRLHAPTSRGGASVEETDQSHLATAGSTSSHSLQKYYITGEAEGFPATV

In the case of `O=C1Cc2ccccc2N1c1c(Cl)cccc1Cl`, the Potency entry in test [1], in [2], in test [3], in [4], in test [5] and in test [6] was “inactive” throughout. Further, the Potency result in test [7], in [8], in [11], in test [12], in [13] and in test [14] was “inactive” in each case. In addition, in [15], the Potency result is “inactive”. Besides, the Potency in [9] is 24.3 µM (active); in test [10], 61.1 µM (active).

Turning to `O=c1cc(-c2ccccc2)oc2cc(O)cc(O)c12`, the Potency entry in [1], in test [2], in test [3], in [7], in [16] and in test [9] was “inactive” each time. In addition, the Potency entry in test [12] and in test [15] was “inactive” in each case. In addition, the Potency in test [11] was 6.86 µM (active); in [13], 48.6 µM (active); in test [14] it was 61.1 µM (active).

As for `C1C[C@@H]2[C@H]3CC[C@H](C3)[C@@H]2C1`, the Potency entry in [1], in [2], in test [3], in [4], in test [17] and in [18] was “inactive” in each case. For the same compound, the Potency entry in test [6], in test [7], in test [16], in [10], in test [11] and in test [12] was “inactive” each time. The Potency result in test [13], in test [14] and in test [15] was “inactive” in each case.

For the compound `CCC(C)COC(=O)CC(C)C` (configuration not stated), the Potency entry in test [1], in test [2], in [4], in test [17], in test [18] and in test [5] was “inactive” in each case. In addition, the Potency result in test [6], in test [7], in test [16], in [10], in [11] and in test [12] was “inactive” each time. For the same compound, the Potency result in test [13], in test [14] and in test [15] was “inactive” throughout.

For `CN1C(=O)c2ccccc2C1=O`, the Potency entry in test [1], in test [2], in [3], in test [4], in test [18] and in [5] was “inactive” each time. The Potency result in test [6], in [7], in [8], in test [16], in [19] and in test [11] was “inactive” in each case. The Potency entry in test [12], in [13] and in [15] was “inactive” in each case.

`C[C@@]12CCC[C@H]1[C@@H]1CC[C@H]3C[C@@H](O)CC[C@]3(C)[C@H]1CC2`: the Potency result in test [1], in test [2], in [3], in test [4], in test [17] and in test [18] was “inactive” throughout. Also, the Potency entry in test [5], in test [6], in [8], in [16], in test [11] and in test [12] was “inactive” each time. Besides, the Potency entry in test [13], in test [14] and in test [15] was “inactive” each time. Further, the PLD induction in test [19] was 17.2% [at 7.66 µM].

Regarding `C[C@@H](O)[C@H]1C(=O)N2C(C(=O)O)=C([C@H]3CCCO3)S[C@H]12`, the Potency entry in [1], in test [2], in test [3], in test [4], in [17] and in test [18] was “inactive” throughout. For the same compound, the Potency entry in [6], in [7], in test [8], in test [16], in test [9] and in test [10] was “inactive” in each case. Further, the Potency result in test [19], in test [11], in test [12], in test [13], in test [14] and in [15] was “inactive” each time.

With `CCCCCCCC/C=C\CCCCCCCCCCCC(=O)O`, the Potency entry in test [1], in [2], in [3], in [4], in test [17] and in test [18] was “inactive” in each case. The Potency entry in [5], in test [6], in test [8], in test [16], in [9] and in [10] was “inactive” each time. For the same compound, the Potency entry in [11], in test [12], in test [13], in [14] and in test [15] was “inactive” in each case.
